PPARg SRC1 recr – PPARgamma agonists recruiting SRC-1 coactivator, primary screen, biochemical | Peroxisome proliferator-activated receptor gamma (Homo sapiens), P37231 | PPARgamma-SRC-1 coactivator recruitment biochemical assay | activation, % at 8 µM | hit rate 0.41% among 200,000; in the data active = activation above about 19%;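 note: 0% = DMSO and 100% = reference agonist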
Target sequence (P37231 whole entry, looked up): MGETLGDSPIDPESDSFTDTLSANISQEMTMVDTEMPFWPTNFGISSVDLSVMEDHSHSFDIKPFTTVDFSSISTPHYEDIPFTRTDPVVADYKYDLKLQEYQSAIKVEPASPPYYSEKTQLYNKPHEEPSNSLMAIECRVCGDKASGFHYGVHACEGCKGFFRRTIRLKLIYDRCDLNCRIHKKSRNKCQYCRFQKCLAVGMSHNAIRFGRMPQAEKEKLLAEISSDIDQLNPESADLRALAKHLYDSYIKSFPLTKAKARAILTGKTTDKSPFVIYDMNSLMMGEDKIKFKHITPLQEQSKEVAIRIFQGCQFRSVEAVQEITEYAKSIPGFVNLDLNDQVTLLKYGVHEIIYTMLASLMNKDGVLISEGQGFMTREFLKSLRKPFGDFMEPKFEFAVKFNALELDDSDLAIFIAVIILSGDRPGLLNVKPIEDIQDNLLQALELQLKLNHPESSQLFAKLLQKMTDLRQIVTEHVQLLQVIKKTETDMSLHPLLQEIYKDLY
PPARg SRC3 recr – PPARgamma agonists recruiting SRC-3 coactivator, primary screen, biochemical. Peroxisome proliferator-activated receptor gamma (Homo sapiens), P37231. biochemical PPARgamma/SRC-3 coactivator recruitment assay. activation, % at 8 µM. hit rate 0.26% among 200,000. AID 731, 2007; in the data active = activation above about 23%;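 note: 0% = DMSO and 100% = reference agonist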
PPARg SRC-2 ag – agonists of PPARg-SRC-2 recruitment, primary screen, biochemical, HTS; Peroxisome proliferator-activated receptor gamma (Homo sapiens), P37231; PPARgamma LBD-SRC-2 recruitment; activation, % at 8 µM; hit rate 0.34% among 200,000; AID 1032, 2008; in the data active = activation above about 22%;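 note: 0% = vehicle and 100% = reference agonist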
SRC2 TRFRET art – TR-FRET signal artefacts, primary screen, artefact control for PPARgamma SRC-2 agonist project, biochemical; TR-FRET ratio at 8 µM; TR-FRET artefact counter-screen; stronger effect = higher value; AID 1049, 2008; hit rate 0.4% among 200,000
SRC3 TRFRET art – TR-FRET detection interference compounds, artefact control for PPARgamma SRC-3 recruitment agonists, biochemical, TR-FRET ratio; TR-FRET artefact counter-screen, PPARgamma/SRC-3 format; stronger effect = higher value; TR-FRET ratio at 8 µM; hit rate 0.39% among 99,000; AID 1048, 2008
SRC1 TRFRET art – TR-FRET detection interference compounds, primary screen, artefact control for PPARgamma SRC-1 recruitment agonists, biochemical, TR-FRET emission ratio; TR-FRET detection artefact counter-screen; stronger effect = higher value; TR-FRET ratio at 8 µM; hit rate 0.34% among 99,000; in the data active = TR-FRET ratio above about 2300
PPARg SRC2 ag – agonists of PPARgamma SRC-2 coactivator recruitment, confirmation, biochemical, HTS; shares compounds with PPARg SRC3 recr; hit rate 52% among 790; activation, % at 8 µM; biochemical SRC-2 recruitment by PPARgamma; in the data active = activation above about 22%;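 note: 0% = vehicle alone and 100% = reference agonist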
PPARg SRC1 conf – PPARgamma agonists recruiting SRC-1 coactivator, confirmation, biochemical; shares compounds with PPARg SRC3 recr; PPARgamma–SRC-1 coactivator recruitment biochemical assay; activation, % at 8 µM; hit rate 43% among 790; in the data active = activation above about 20%;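 note: 0% = vehicle wells and 100% = reference agonist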
PPARg SRC3 conf – PPARgamma-driven SRC-3 coactivator recruitment agonists, confirmation, biochemical; shares compounds with PPARg SRC3 recr; activation, % at 8 µM; biochemical PPARgamma-SRC-3 coactivator recruitment, agonist mode; AID 1301, 2008; hit rate 29% among 790; in the data active = activation above about 24%;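 note: 0% = vehicle wells and 100% = reference agonist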
Starred values were filed as active, the others as inactive; · = no result given. In the library only some 0.9% were active in any assay of this set; here they are far more common. Cut-off read from the data, not from the text of the source, unless noted: active = TR-FRET ratio above about 2000; inactive = the rest.

SMILES	PPARg SRC1 recr	PPARg SRC3 recr	PPARg SRC-2 ag	SRC2 TRFRET art	SRC3 TRFRET art	SRC1 TRFRET art	PPARg SRC2 ag	PPARg SRC1 conf	PPARg SRC3 conf
O=C(c1ccccc1)c1sc(N2CCCCCC2)nc1-c1ccccc1	19*	23	7	1948	·	·	16	13	8
CSc1ccc(C(=O)C2CCCN(C(=O)c3csc(C(C)=O)c3)C2)cc1 (configuration not stated)	-6	-5	5	1596	1355	1442	·	·	·
Cc1ccc2[nH]c3c(=S)nc[nH]c3c2c1	23*	22	38*	2733*	2834*	2302	14	5	10
O=C(Nc1ccc2oc(-c3ccncc3)nc2c1)c1ccc(F)cc1	9	9	7	1538	1522	1768	·	·	·
CCOc1cc(NC(=O)c2cnccn2)c(OCC)cc1NC(=O)c1cccc(F)c1	-11	2	7	1547	1572	1736	·	·	·
CC(C)CNC(=S)Nc1ccc(Oc2ccccc2)cc1	0	3	-5	1589	1561	1715	·	·	·
O=c1c2oc3ccccc3c2[nH]c(=S)n1-c1ccc(F)cc1	16	13	26*	2177*	2296*	2641*	13	5	9
O=C(CCS(=O)(=O)c1ccccc1)Nc1ccccc1F	10	2	-5	1500	1711	1921	·	·	·
COc1cccc(C2C=C(c3ccc(Br)s3)Nc3ncnn32)c1OC (configuration not stated)	33*	17	27*	2137*	2570*	3079*	57*	48*	36*
COC(CNC(=O)C1CCCN(S(=O)(=O)c2c(C)noc2/C=C/c2cccs2)C1)OC (configuration not stated)	1	6	9	1562	1623	1909	·	·	·
Cc1ccc(C2C(C(=O)c3cccs3)=C(O)C(=O)N2c2nnc(C)s2)cc1 (configuration not stated)	23*	7	12	2089*	2078*	2419*	20	17	14
COCCN1C(=O)C(O)=C(C(=O)c2cccs2)C1c1ccccc1 (configuration not stated)	19*	14	3	1641	·	·	20	12	11
COc1cc(-c2nc(-c3ccc(Br)o3)no2)cc(OC)c1OC	10	-6	13	1695	·	·	·	·	·
Cc1c2cc(O)c(=O)cc-2oc2cc(O)c(O)cc12	6	27*	16	1651	·	·	7	7	6
CC(Nc1ccc(Cl)cc1)c1cc(Cl)ccc1O (configuration not stated)	1	7	4	1301	·	·	·	·	·
CCOC(=O)C1CCCN(C(=O)c2cc3ccccc3oc2=O)C1 (configuration not stated)	-6	10	-6	1641	1996	1861	·	·	·
CC12CCC(=O)N1C(C(=O)OCC(=O)Nc1ccc(Cl)c(Cl)c1)CS2 (configuration not stated)	2	3	15	1721	1478	1790	·	·	·
Cc1ccc(-c2nc3ccc(Cl)cc3n2OC(C)C(=O)O)cc1 (configuration not stated)	10	8	13	1521	1728	1671	·	·	·
Cn1c(-c2sc3cc(C(F)(F)F)cnc3c2-c2cccs2)n[nH]c1=S	17	22	30*	2200*	2332*	2475*	46*	41*	29*
CC(NC(=O)c1ccccc1)c1ccc(F)cc1 (configuration not stated)	-6	1	0	1507	1219	1696	·	·	·
Cc1ccc(S(=O)(=O)c2c(CO)c(-c3ccccc3)nn2C)cc1	17	34*	10	1327	1207	1892	11	16	18
Cc1cc(-c2ccc(Cl)cc2)c(C#N)c(N)n1	19*	19	12	1825	·	·	3	1	0
COC(=O)c1ccc(N2CCN(C)CC2)c(NC(=O)c2cc3ccccc3o2)c1	-3	-8	-7	1388	·	·	·	·	·
